Bioassay records deposited in PubChem by National Center for Advancing Translational Sciences (NCATS).
This is a sample that favours compounds with a hit; in the whole collection about 11% have one here.
VDR inh – vitamin D3 receptor (human) inhibition; VDR-SRC2-3 peptide fluorescence polarization, 2 h; Potency, µM, inactives show max response, negative = inhibition, hits mostly inhibitors; 0.93% of 400,000 active; AID 504847; note: % is set by controls: 0 for no effect and ±100 for the full control effect
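Measured by FP: displacement of SRC2-3 coactivator peptide from VDR by library compounds, following a two-hour ambient incubation.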
HP1b chromo inh – blocks HP1-beta chromodomain binding to methylated histone tails. P83916. AlphaScreen HP1-beta / biotin-H3K9me3 peptide binding. Potency, µM (series often up to 114 µM), for inactives: at the highest dose activity change, negative = inhibition, actives largely listed as inhibitors. 0.56% of 390,000 active. AID 540317; note: nearly all actives have a fitted effect of over 70% in size
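Compound inhibition of the preformed complex between 50 nM HP1-beta and 50 nM biotinylated H3K9me3 peptide was read by AlphaScreen. Buffer was PBS pH 7.4 with 0.01% Tween-20. Incubations ran 30 min at room temperature, with 10 ug/mL donor/acceptor beads.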
PLK1 PBD inh – PLK1 (human) polo-box domain binding inhibition. 2.8% of 360,000 active. Potency, µM, without a hit: max response, negative = inhibition, hits mostly inhibitors. Plk1 PBD binding of FITC phosphopeptide, fluorescence polarization. P53350; note: series mostly up to about 57 µM; % is set by controls: 0 for no effect and ±100 for the full control effect; nearly all actives have a fitted effect of over 65% in size
JMJD2A Tudor inh – inhibitors of human JMJD2A Tudor domain; O75164; AlphaScreen JMJD2A-Tudor / H3K4me3 peptide binding; Potency, µM (top dose mostly 114 µM), inactives show at the highest dose activity change, negative = inhibition, most hits filed as inhibitors; 4.4% of 390,000 active; AID 504339; note: % is set by controls: 0 for no effect and ±100 for the full control effect; nearly all actives have a fitted effect of over 50% in size
BAZ2B inh – BAZ2B (human) inhibition; Potency, µM (highest dose often 114 µM), without a hit: top-dose activity change, negative = inhibition, usual class: inhibitors; Q9UIF8; 4.4% of 360,000 active; AlphaScreen BAZ2B-H3K14Ac peptide displacement; note: % is set by controls: 0 for no effect and ±100 for the full control effect; nearly all actives have a fitted effect of over 60% in size
Target sequence (Q9UIF8 whole entry, looked up): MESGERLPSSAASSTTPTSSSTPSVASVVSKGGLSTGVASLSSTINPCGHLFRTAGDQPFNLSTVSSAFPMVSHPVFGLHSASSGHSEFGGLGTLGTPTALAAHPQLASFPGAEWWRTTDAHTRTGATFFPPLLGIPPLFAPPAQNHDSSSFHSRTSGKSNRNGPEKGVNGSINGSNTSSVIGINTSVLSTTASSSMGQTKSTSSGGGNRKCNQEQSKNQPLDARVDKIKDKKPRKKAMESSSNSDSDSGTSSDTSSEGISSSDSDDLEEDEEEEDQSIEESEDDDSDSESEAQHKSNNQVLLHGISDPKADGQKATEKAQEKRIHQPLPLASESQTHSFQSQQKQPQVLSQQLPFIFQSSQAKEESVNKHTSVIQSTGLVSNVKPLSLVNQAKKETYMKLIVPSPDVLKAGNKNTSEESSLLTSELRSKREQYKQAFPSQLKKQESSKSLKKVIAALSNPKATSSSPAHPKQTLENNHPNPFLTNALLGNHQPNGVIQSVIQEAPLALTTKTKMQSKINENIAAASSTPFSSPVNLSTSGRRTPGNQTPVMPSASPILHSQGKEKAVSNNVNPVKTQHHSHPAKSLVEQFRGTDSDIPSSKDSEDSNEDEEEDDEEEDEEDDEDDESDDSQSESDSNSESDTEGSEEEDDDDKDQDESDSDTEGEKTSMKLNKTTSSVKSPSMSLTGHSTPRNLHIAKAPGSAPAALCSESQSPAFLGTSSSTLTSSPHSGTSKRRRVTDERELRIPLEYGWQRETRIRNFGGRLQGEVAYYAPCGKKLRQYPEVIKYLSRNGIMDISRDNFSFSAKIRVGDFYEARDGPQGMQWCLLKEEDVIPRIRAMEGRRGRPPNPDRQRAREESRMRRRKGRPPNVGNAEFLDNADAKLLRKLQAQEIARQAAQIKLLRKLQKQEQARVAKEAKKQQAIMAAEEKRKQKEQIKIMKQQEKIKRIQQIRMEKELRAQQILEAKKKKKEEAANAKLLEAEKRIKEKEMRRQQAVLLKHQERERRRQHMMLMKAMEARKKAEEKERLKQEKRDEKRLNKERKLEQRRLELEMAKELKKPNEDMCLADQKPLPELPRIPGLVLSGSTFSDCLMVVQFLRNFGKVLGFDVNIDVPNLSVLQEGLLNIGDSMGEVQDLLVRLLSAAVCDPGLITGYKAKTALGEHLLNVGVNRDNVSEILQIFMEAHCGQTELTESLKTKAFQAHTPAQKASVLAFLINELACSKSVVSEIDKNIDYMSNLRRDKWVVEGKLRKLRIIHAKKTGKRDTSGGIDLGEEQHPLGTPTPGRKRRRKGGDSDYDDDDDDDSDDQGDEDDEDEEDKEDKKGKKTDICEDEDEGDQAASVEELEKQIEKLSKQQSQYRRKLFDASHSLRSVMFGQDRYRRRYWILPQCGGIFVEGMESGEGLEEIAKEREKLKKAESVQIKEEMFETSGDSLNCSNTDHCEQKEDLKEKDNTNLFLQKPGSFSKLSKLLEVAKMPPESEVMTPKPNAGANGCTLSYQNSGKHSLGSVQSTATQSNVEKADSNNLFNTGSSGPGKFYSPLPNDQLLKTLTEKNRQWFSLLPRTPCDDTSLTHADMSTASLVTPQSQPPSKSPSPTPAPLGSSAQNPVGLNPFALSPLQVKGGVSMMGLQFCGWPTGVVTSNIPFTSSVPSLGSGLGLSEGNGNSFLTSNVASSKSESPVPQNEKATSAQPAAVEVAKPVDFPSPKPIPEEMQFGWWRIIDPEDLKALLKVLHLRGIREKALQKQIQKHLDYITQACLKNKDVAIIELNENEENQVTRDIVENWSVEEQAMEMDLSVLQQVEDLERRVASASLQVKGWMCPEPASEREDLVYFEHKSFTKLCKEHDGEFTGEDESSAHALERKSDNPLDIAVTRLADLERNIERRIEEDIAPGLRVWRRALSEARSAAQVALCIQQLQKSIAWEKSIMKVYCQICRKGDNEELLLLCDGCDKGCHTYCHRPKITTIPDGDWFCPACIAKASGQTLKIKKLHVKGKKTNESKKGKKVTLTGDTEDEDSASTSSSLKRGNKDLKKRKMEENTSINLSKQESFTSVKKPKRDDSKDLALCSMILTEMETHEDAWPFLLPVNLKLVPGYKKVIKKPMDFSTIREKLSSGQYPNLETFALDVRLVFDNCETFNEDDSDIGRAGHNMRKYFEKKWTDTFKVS
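AlphaScreen displacement of biotin-H3(5-23)K14Ac peptide (50 nM final) from BAZ2B (50 nM final) in PBS pH 7.4, 0.01% Tween-20; complex preformed 30 min RT, then compounds (top 110 uM) 30 min RT, beads 20 min dark.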
G9a inh – blocks human histone lysine methyltransferase G9a; G9a H3K9 monomethylation, AlphaScreen, 2 h; Potency, µM (series often up to 102 µM), inactives show top-dose activity, negative = inhibition, usual class: inhibitors; 8.8% of 350,000 active; AID 504332; note: % is set by controls: 0 for no effect and ±100 for the full control effect; nearly all actives have a fitted effect of over 75% in size
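G9a (20 nM) preincubated 15 min RT with compounds, then 500 nM biotinylated H3K9 peptide and 20 uM SAM added; 2 h RT reaction. Monomethyl-H3K9 product detected by AlphaScreen with anti-H3K9me1 antibody, streptavidin donor and anti-rabbit IgG acceptor beads.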
* marks the source's active call; other numbers are inactive results; [ ] = dose if it differs, or a comment. Calls come from the whole dose curve; as a rule, active = well fitted curve in the direction sought with a large enough effect; inconclusive = small, poorly fitted or top-dose-only effect, or another doubt; inactive = no such curve, though single readings can be large; an effect the other way counts as inactive or inconclusive. Potency is the fitted concentration of half-maximal effect.

For CCOc1ccc(N2C(=O)CS(=O)(=O)C23C(=O)N(Cc2cccc(Cl)c2)c2ccccc23)cc1 (stereo unspecified) the results were VDR inh 5%, HP1b chromo inh 6%, JMJD2A Tudor inh -29%, BAZ2B inh -2%[57.1 µM] and G9a inh -40%[59 µM].
COc1cc(/C=C2/C(=N)N3C(=NC2=O)SN=C3S(C)(=O)=O)ccc1OS(=O)(=O)c1ccc(C)cc1 was read as VDR inh inconclusive, HP1b chromo inh -17%, PLK1 PBD inh 27µM*, JMJD2A Tudor inh 56µM*, BAZ2B inh inconclusive and G9a inh inconclusive.
COc1ccc(C(=O)Nc2sc3c(c2C(=O)O)CC(C)(C)OC3)cc1 was read as VDR inh -12%, HP1b chromo inh 22%, PLK1 PBD inh 1%, JMJD2A Tudor inh -14%, BAZ2B inh 8% and G9a inh -3%[59 µM].
For CN(CCOc1ccc(Cl)cc1)C(=O)c1cc(-c2ccco2)nc2ccccc12 the results were VDR inh -6%, HP1b chromo inh -6%, PLK1 PBD inh -17%, JMJD2A Tudor inh -22%, BAZ2B inh -31% and G9a inh -42%[12.7 µM].
Screening CC1CC(C)(C)NC(=S)N1CCCC(=O)Nc1ccc(Br)cc1 (stereo unspecified) returned VDR inh -10%, HP1b chromo inh 12%, PLK1 PBD inh -17%, JMJD2A Tudor inh -22%, BAZ2B inh -33% and G9a inh -22%.
Screening CCOc1ccc(-c2c(C(=O)N/N=C/C3CCCCC3)nnn2-c2nonc2N)cc1 returned VDR inh -11%, HP1b chromo inh 45%, PLK1 PBD inh -9%, JMJD2A Tudor inh -4%, BAZ2B inh inconclusive and G9a inh 24%.
CN(c1ccc(F)cc1)S(=O)(=O)c1ccc(Cl)c(C(=O)NCC2(N3CCOCC3)CCCCC2)c1 was read as VDR inh -5%, HP1b chromo inh 25%, PLK1 PBD inh 2% and JMJD2A Tudor inh -10%.
`CCOC(=O)c1ccc(N2C(=O)c3n[nH]c(-c4ccco4)c3C2c2ccc([N+](=O)[O-])cc2)cc1` (stereo unspecified) gave VDR inh 6%, HP1b chromo inh -25%, PLK1 PBD inh 5%, JMJD2A Tudor inh inconclusive, BAZ2B inh 40µM* and G9a inh inconclusive.
O=C(CNS(=O)(=O)c1ccccc1)N/N=C/c1ccc(O)cc1 was read as VDR inh 3%, HP1b chromo inh 15%, PLK1 PBD inh -15%, JMJD2A Tudor inh -13%, BAZ2B inh -5% and G9a inh 11%.
Screening Cn1c2ccccc2c(=O)c2c(=O)n(-c3ccccc3)c(-c3ccc(C(C)(C)C)cc3)nc21 returned VDR inh inconclusive, HP1b chromo inh 36%, PLK1 PBD inh -13%, JMJD2A Tudor inh -31%, BAZ2B inh -22% and G9a inh -6%.
For O=S(=O)(NN1CCOCC1)c1ccc(Br)s1 the results were VDR inh inconclusive, HP1b chromo inh 38%, PLK1 PBD inh 3µM*, JMJD2A Tudor inh -8% and BAZ2B inh -16%.
`CCOc1ccc(/C=N/n2c(-c3ccccc3)n[nH]c2=S)cc1` gave VDR inh 0%, HP1b chromo inh 23%, PLK1 PBD inh 0%, JMJD2A Tudor inh 79µM*, BAZ2B inh -29% and G9a inh 0.5µM*.
Screening CN(C(=O)/C=C/c1ccco1)c1ccccc1C(=O)O returned VDR inh -8%, HP1b chromo inh 60%, PLK1 PBD inh -19%, JMJD2A Tudor inh -11%, BAZ2B inh inconclusive and G9a inh 25µM*.
`COc1ccc(C)cc1NC(=O)Cn1c(=O)n(Cc2nc(C)no2)c(=O)c2ccccc21` gave VDR inh -2%, HP1b chromo inh 36%, JMJD2A Tudor inh 1%, BAZ2B inh -4% and G9a inh inconclusive.
For COc1cc(OC)c(NC(=O)C(Cc2ccccc2)NS(=O)(=O)c2cccc3nsnc23)cc1Cl (stereo unspecified) the results were VDR inh -6%, HP1b chromo inh 3%, JMJD2A Tudor inh inconclusive and G9a inh -30%[59 µM].
